The subject of assay [1] is Human papillomavirus type 1a protein E7 (residues 44-93). Kind of assay: small molecules binding HPV E7 44-93 – biochemical, small-molecule microarray, residues 44-93, 635 nm fluorescence, primary screen (AID 1108).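 Also: E7 fragment applied at 1 µg/mL in TBST for 1 h at 4 C; score combines spot fluorescence with its signal to noise ratio.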 Conditions: fluorescence 635 nm, higher = more signal.
Assay [2] can be described thus: hepatitis C replication reporter changes, two-sided – Huh7 cells, luciferase reporter, HCV replication inhibitor project, primary screen (AID 1109).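 Also: huh7 hepatoma cells harbouring a luciferase neomycin HCV replicon reporter; luciferase luminescence as measure of HCV replicon replication; test concentration not given here.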 Conditions: Huh7 HCV replicon luciferase reporter, 48 h; higher = more signal. For orientation: In a reporter assay the amount or activity of a reporter protein is the signal.
For assay [3], the target named is Left-right determination factor 2 (Homo sapiens) (UniProt O00292). Kind of assay: small molecules binding LEFTY2 protein – biochemical, small-molecule microarray, 635 nm fluorescence scan, primary screen (AID 1110). Conditions: higher = more signal.
Left-right determination factor 2 (Homo sapiens), sequence (O00292 whole entry, looked up): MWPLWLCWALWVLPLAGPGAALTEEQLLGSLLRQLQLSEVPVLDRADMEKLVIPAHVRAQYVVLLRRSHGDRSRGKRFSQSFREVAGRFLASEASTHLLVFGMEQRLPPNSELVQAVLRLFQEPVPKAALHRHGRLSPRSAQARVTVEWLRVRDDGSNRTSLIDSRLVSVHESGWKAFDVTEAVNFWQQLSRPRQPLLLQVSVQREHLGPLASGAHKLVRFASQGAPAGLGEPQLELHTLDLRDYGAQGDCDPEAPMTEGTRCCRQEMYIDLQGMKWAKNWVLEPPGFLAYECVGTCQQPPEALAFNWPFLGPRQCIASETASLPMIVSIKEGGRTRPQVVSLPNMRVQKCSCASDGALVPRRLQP
Assay [4] has as its target Calmodulin-1 (Homo sapiens) (UniProt P0DP23). Description: small molecules binding calmodulin-1 with EGTA – biochemical, small-molecule microarray, Cy5-labelled CALM1, profiling panel (AID 1111).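 Also: labelled calmodulin applied in Tris saline Tween buffer holding calcium plus EGTA and DTT.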 Particulars: Cy5-CALM1 binding fluorescence, higher = more signal.
For assay [5] the target is unchanged. Kind of assay: small molecules binding Ca-loaded calmodulin-1 – biochemical, small-molecule microarray, Cy5-labelled CALM1, plus calcium, artefact control for SMM control-protein annotation, profiling panel (AID 1112).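 Also: score merges spot fluorescence with signal to noise from triplicate slides.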 Particulars: Cy5-CALM1 binding fluorescence, higher = more signal.
A short description of assay [6]: probe aWnt5a binding to arrayed compounds – biochemical, biotinylated probe, 635/667 nm fluorescence, primary screen (AID 1113).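 Also: score merges 667 nm fluorescence intensity with signal-to-noise per printed feature.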 Conditions: small-molecule microarray, higher = more signal.
Assay [7] in a line: probe aShh binding to arrayed compounds – biochemical, biotinylated probe, 635/667 nm fluorescence, primary screen (AID 1114).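 Also: probe is biotin-labelled aShh protein from a stem cell growth factor screen; measures binding of labelled protein to compounds printed on the slide; score merges feature fluorescence at 667 nm with signal-to-noise.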 Conditions: small-molecule microarray, higher = more signal.
The nature of assay [8]: probe aNog binding to arrayed compounds – biochemical, biotinylated probe, 635/667 nm fluorescence, primary screen (AID 1115).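 Also: probe is biotinylated aNog protein used at 0.15 µg/mL for 1 h at 4 C; z-score combines 667 nm fluorescence of each spot with its signal to noise.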 Particulars: small-molecule microarray, higher = more signal.
Assay [9] addresses Torsin-1A-interacting protein 1 (Homo sapiens) (UniProt Q5JTV8). Description: compound microarray binding of lysate hLAP1 – cell lysate, small-molecule microarray, COS7 lysate, 635/667 nm fluorescence, primary screen (AID 1116). Particulars: 635 nm fluorescence, higher = more signal.
Assay [10] deals with Alpha-bungarotoxin (Bungarus multicinctus) (UniProt P60615). Description: compounds binding labelled alpha-BTX control protein – biochemical, small-molecule microarray, Alexa647 label, 635/667 nm fluorescence, artefact control for SMM control protein annotation, profiling panel (AID 1117). Conditions: alpha-BTX-A647 binding fluorescence, higher = more signal.
Alpha-bungarotoxin (Bungarus multicinctus), sequence (P60615 whole entry, looked up): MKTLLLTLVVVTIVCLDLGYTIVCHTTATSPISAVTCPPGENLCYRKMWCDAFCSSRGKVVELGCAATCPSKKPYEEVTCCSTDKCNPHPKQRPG
Assay [11] has as its target Albumin (Bos taurus) (UniProt P02769). Kind of assay: compounds binding labelled BSA control protein – biochemical, small-molecule microarray, Alexa647 label, 635/667 nm fluorescence, artefact control for SMM control protein annotation, profiling panel (AID 1118).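 Also: score merges 667 nm emission intensity and signal-to-noise per printed compound spot.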 Particulars: BSA-A647 binding, fluorescence 635 nm, higher = more signal.
Assay [12] can be described thus: probe aXIP binding to arrayed compounds – biochemical, NeuroSMM set, 635/667 nm fluorescence, primary screen (AID 1119).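 Also: probe is the protein aXip251-270 applied at 1 µg/mL to compound-printed slides; binding of probe to printed compounds measured as 667 nm fluorescence plus signal to noise.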 Conditions: small-molecule microarray, higher = more signal, called active from +8 up or from −8 down.
Assay [13] is described as follows: probe aNOTCH3 binding on compound microarray – biochemical, small-molecule microarray, 635/667 nm fluorescence, primary screen (AID 1120).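 Also: probe is a biotin-tagged antibody raised against NOTCH3 rather than NOTCH3 protein; score merges spot fluorescence near 667 nm with spot signal to noise.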 Particulars: higher = more signal.
Assay [14] is described as follows: probe aNOTCH2 binding on compound microarray – biochemical, small-molecule microarray, 635/667 nm fluorescence, primary screen (AID 1121).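 Also: score merges feature fluorescence read at 667 nm with its signal to noise.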 Conditions: higher = more signal.
Assay [15] deals with Carbonic anhydrase 2 (Homo sapiens) (UniProt P00918). Description: compounds binding carbonic anhydrase 2 – biochemical, small-molecule microarray, Alexa647-labelled CAII, profiling panel (AID 1122). Conditions: CAII-A647 binding fluorescence, higher = more signal.
A short description of assay [16]: COS7 lysate on small-molecule microarray, probe aHis, 635 nm (AID 1123).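 Also: z-score combines 667nm fluorescence intensity with signal-to-noise per printed compound spot.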 Particulars: COS7 cell lysate, fluorescence, higher = more signal.
Assay [17] in a line: probe aLAP1 signal on lysate-treated microarray – cell lysate, small-molecule microarray, COS7 lysate, primary screen (AID 1124).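 Also: lysate comes from COS7 cells expressing LAP1 and is applied at 0.3 µg/mL; score merges spot fluorescence near 667 nm with signal-to-noise over triplicate slides.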 Conditions: probe aLAP1, fluorescence, higher = more signal.
In assay [18] the test system is Sam68 (KHDRBS1). Kind of assay: compounds binding KHDRBS1 protein – biochemical, small-molecule microarray, 635 nm fluorescence, primary screen (AID 1125).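 Also: score merges 667 nm channel intensity with signal to noise over triplicate slides.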 Particulars: higher = more signal.
The subject of assay [19] is Chordin-like protein 2 (CHRDL2). Kind of assay: compounds binding chordin-like 2 – biochemical, small-molecule microarray, 635 nm fluorescence, primary screen (AID 1126).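 Also: printed compound slides probed with Chrdl2 protein at 4 µg/mL for 1 h at 4 C; score merges 667 nm emission intensity with signal to noise over three replicate slides.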 Particulars: fluorescence 635 nm, higher = more signal.
Assay [20] addresses Concanavalin-A (Canavalia ensiformis) (UniProt P02866). Description: compounds binding concanavalin A lectin – biochemical, small-molecule microarray, Alexa647 label, 635 nm, artefact control for SMM control protein annotation, primary screen (AID 1127).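 Also: z combines 667 nm emission intensity with signal-to-noise across three replicate slides.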 Conditions: ConA-A647 binding fluorescence, higher = more signal.

Calls of active or inactive are those of the source.

Concanavalin-A (Canavalia ensiformis), sequence (P02866 whole entry, looked up): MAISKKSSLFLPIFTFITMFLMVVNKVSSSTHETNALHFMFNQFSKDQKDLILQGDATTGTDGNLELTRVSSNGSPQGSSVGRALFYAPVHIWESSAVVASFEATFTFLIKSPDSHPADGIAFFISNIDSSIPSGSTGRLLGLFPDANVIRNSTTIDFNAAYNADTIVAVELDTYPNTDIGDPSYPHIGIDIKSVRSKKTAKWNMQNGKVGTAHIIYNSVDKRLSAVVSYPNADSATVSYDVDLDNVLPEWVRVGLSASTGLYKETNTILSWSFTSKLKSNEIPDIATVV
Torsin-1A-interacting protein 1 (Homo sapiens), sequence (Q5JTV8 whole entry, looked up): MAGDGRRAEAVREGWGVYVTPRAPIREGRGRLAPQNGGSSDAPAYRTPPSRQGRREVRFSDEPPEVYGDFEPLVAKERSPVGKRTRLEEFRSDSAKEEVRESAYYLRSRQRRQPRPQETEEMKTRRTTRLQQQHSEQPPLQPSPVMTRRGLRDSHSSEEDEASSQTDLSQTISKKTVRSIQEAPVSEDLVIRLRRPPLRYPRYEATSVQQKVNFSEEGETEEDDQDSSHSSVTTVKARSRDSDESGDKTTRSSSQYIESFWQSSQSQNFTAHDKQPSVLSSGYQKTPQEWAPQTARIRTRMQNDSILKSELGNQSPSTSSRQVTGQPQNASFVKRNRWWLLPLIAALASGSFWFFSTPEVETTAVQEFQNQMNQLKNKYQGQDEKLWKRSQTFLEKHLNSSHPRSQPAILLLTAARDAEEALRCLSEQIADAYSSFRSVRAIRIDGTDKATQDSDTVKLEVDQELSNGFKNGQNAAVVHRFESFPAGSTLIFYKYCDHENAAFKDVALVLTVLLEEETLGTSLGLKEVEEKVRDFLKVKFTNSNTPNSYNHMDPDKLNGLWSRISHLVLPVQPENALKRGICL
Albumin (Bos taurus), sequence (P02769 whole entry, looked up): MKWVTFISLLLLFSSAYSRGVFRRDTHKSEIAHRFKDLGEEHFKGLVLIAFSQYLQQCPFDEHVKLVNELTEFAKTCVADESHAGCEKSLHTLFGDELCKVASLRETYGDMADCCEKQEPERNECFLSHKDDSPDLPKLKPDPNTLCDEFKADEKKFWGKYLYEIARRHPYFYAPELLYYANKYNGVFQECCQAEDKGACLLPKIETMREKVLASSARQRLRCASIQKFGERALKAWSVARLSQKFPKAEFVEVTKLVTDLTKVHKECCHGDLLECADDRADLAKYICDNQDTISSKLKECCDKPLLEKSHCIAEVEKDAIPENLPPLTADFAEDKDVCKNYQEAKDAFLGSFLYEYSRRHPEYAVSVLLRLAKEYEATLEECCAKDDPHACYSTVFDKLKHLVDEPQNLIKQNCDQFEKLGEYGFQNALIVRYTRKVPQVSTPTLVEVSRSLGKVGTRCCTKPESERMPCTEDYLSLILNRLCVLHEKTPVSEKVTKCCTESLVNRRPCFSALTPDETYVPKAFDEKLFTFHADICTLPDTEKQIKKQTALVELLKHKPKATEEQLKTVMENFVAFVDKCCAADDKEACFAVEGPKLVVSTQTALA

With `CC(C)(C)OC(=O)CC[C@@]1(C(=O)O)N=C(c2ccc(OCCCO)cc2)O[C@@H]1c1ccccc1`, the composite z-score is 1.16 in assay [1]; -0.499 in assay [3]; 0.357 in assay [4]; 0.145 in assay [5]; 0.0799 in assay [6]; 0.0611 in assay [7]. Also, the composite z-score is 0.955 in [8]; 0.117 in assay [9]; 1.54 in assay [10]; 0.273 in [11]; -0.1 in assay [13]; -0.0037 in assay [14]. Further, the composite z-score was 0.824 in [15]; 1.98 in [16]; -0.021 in assay [17]; 0.721 in [18]; -0.811 in assay [19]; 0.335 in assay [20]. For the same compound, the z-score in [2] stood at 0.344. The composite Z-score in assay [12] was -0.204 (inactive).

Regarding `CC(C)C(=C=CC[C@H](O)c1ccc(OCCO)cc1)C[C@H](O)c1cc(Cl)cc(Cl)c1O`, the composite z-score in assay [1] is 0.927; in assay [3] it was 0.437; in [4], -0.0205; in assay [5], 0.134; in [6] it was -0.0125; in [7] it was 0.191. Also, the composite z-score was 0.205 in [8]; 0.413 in assay [9]; 1.44 in assay [10]; 0.584 in [11]; 0.232 in assay [13]; -0.0533 in [14]. Moreover, the composite z-score in [15] turned out to be 0.542; in assay [16], 0.644; in assay [17], 0.147; in assay [18], 1.26; in [19] it was 0.243; in assay [20], 1.07. Further, in [2], the z-score was -1.57. Moreover, the composite Z-score in assay [12] is 0.32 (inactive).

In the case of `Cc1ccc(F)cc1S(=O)(=O)N[C@@H]1CCN(Cc2ccc(OC(C)C)cc2)C1`, the composite z-score in assay [1] was -1.22; in [3], 0.2; in assay [4], -0.892; in assay [5], -1.14; in [6] it was -0.103; in assay [7], -0.153. The composite z-score in [8] is 0.0771; in assay [9], 0.224; in assay [10], -0.688; in assay [11], 0.175; in [13], -0.201; in assay [14] it was -0.154. Besides, the composite z-score in assay [15] is 0.359; in assay [16] it was -0.453; in assay [17], -0.182; in assay [18] it was -0.649; in assay [19], 0.504; in [20], -1.41. The compound also registered a z-score in [2] of -3.58. The composite Z-score in [12] was -0.491 (inactive).

Regarding `COc1ccc(NC(=O)O[C@H]2[C@H](OC(=O)Nc3ccc4c(c3)OCO4)[C@@H](OC(=O)Nc3ccc4c(c3)OCO4)[C@@H](OC)O[C@@H]2CO)cc1`, the composite z-score in assay [1] is 1.38; in assay [3], 0.0093; in assay [4], 1.88; in [5] it was -0.56; in assay [6], -0.0478; in [7] it was 0.365. For the same compound, the composite z-score in assay [8] is 0.966; in assay [9], 1.29; in [10], 0.663; in assay [11], 0.837; in assay [13] it was 0.121; in assay [14], -0.0116. Also, the composite z-score stood at 0.442 in assay [15]; 2.71 in assay [16]; 0.714 in [17]; 1.29 in [18]; 0.143 in assay [19]; 1.11 in [20]. For the same compound, the z-score in [2] was -0.802. Also, in assay [12], the composite Z-score is 0.622 (inactive).

`C=CCNC(=O)[C@H]1[C@@H]2C(=O)O[C@@H](c3ccccc3)[C@@H](c3ccccc3)N2[C@@H](c2ccccc2OCCO)[C@]12C(=O)N(C(=O)OCCOC)c1ccc(C#CC3=CCCCC3)cc12`: the composite z-score in assay [1] stood at 1.43; in assay [3], 0.68; in assay [4], 1.63; in [5], 0.49; in assay [6], 0.125; in [7], 0.0915. The composite z-score is 1.12 in assay [8]; 0.794 in assay [9]; 1.4 in assay [10]; -0.286 in assay [11]; 0.345 in assay [13]; 0.148 in [14]. Further, the composite z-score in [15] is 0.55; in assay [16], 1.33; in assay [17], 1.01; in [18], 1.3; in assay [19], 0.51; in assay [20], 0.942. Besides, the z-score in [2] was -3.34. Further, the composite Z-score in [12] is -0.0127 (inactive).

Regarding `COC(=O)[C@@]1(Cc2ccc(OC)cc2)[C@H]2c3cc(C(=O)N4CCCC4)n(CCc4cc5ccccc5[nH]4)c3C[C@H]2CN1C(=O)c1ccccc1`, the composite z-score in assay [1] was 1.41; in assay [3], -0.239; in assay [4], 2.44; in assay [5], 0.913; in [6], 0.239; in assay [7], -0.19. Moreover, the composite z-score amounted to 2.21 in assay [8]; 2.4 in [9]; 1.21 in [10]; 1.01 in assay [11]; 0.353 in assay [13]; 0.213 in [14]. The composite z-score is 0.587 in assay [15]; 3.04 in assay [16]; 0.816 in [17]; 1.31 in [18]; -0.65 in [19]; 1.13 in assay [20]. In addition, in assay [2], the z-score was -1.85. In [12], the composite Z-score is 1.33 (inactive).
